Results taken from PubChem BioAssay (NCI).
Compounds without any hit were thinned out: in the full panel of roughly 79,000, 15% have a hit. No stated cut-off is given here; in the data, active means growth inhibition above about 70%; inactive means the rest.

Key:
[1] = NCI Yeast Anticancer Drug Screen. Data for the rad50 strain (AID 155);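 further: 0% = growth of vehicle-only cultures of the same strain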; conditions: S. cerevisiae rad50 strain growth inhibition; at 50.0 µM; stronger effect = higher value
Outline: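 Inhibition values express reduced yeast growth in compound-treated cultures relative to vehicle-treated controls.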

[2] = NCI Yeast Anticancer Drug Screen. Data for the mec2-1 strain (AID 157); conditions: S. cerevisiae mec2-1 strain, at 50.0 µM, stronger effect = higher value
Outline: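 mec2-1 yeast strain, carrying an alteration in DNA damage repair or cell cycle control, was exposed to compounds; growth inhibition was measured relative to vehicle-treated controls.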

[3] = NCI Yeast Anticancer Drug Screen. Data for the sgs1 mgt1 strain (AID 161);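 further: 0% = growth of cultures given vehicle only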; conditions: S. cerevisiae sgs1 mgt1 strain, at 50.0 µM, stronger effect = higher value
Outline: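 Compounds are added to genetically altered yeast, and growth is compared with cultures given vehicle alone to give percent inhibition.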

[4] = NCI Yeast Anticancer Drug Screen. Data for the cln2 rad14 strain (AID 165);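 further: 0% = growth equal to vehicle treated cultures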; conditions: S. cerevisiae cln2 rad14 strain, at 50.0 µM, stronger effect = higher value
Outline: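 Yeast carrying cln2 and rad14 alterations (cell cycle control and DNA damage repair) were exposed to compounds. Growth inhibition was measured against vehicle-treated controls.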

[5] = NCI Yeast Anticancer Drug Screen. Data for the bub3 strain (AID 167); conditions: S. cerevisiae bub3 mutant strain, at 50.0 µM, stronger effect = higher value
Outline: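 Steps: expose the mutant yeast strain to compound; grow alongside vehicle-treated cultures; measure growth; express inhibition against the vehicle cultures.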

[6] = NCI Yeast Anticancer Drug Screen. Data for the mlh1 rad18 strain (AID 175); conditions: S. cerevisiae mlh1 rad18 strain growth inhibition; at 50.0 µM; stronger effect = higher value
Outline: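 Growth inhibition of the yeast strain was measured after compound exposure and expressed relative to vehicle-treated controls. The strain carries defined defects in DNA damage repair.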

Measured: growth inhibition

COC(=O)c1cc(-c2ccccc2)nc2c(Cl)cc(Cl)cc12
inactive: [1] -4.4% | [2] -12.1% | [3] -5.55% | [4] -28.6% | [5] 11.7% | [6] -14.4%

Cc1ccccc1C(=O)NCc1ccccc1
inactive: [1] 13.6% | [2] -6.7% | [3] 0.6% | [4] -27.5% | [5] 11.3% | [6] 4.25%

CC(=O)Nc1ccc2c(c1)C(=O)c1ccc(S(C)(=O)=O)cc1-2
inactive: [1] 14.8% | [2] -1.15% | [3] -0.95% | [4] 3.5% | [5] -0.85% | [6] -3.35%

[N-]=[N+]=NCC1OCOC1C1OCOC1CN=[N+]=[N-] (stereo unspecified)
inactive: [1] -6.85% | [2] 10.6% | [3] -4.05% | [4] -33.7% | [5] 4.2% | [6] -3.5%

O=S(=O)(O)CNc1ccc(Cl)cc1
inactive: [1] 15.8% | [2] -12.7% | [3] 4.05% | [4] -29.7% | [5] -23.1% | [6] 4.05%

COc1cc(C2=N/C(=C\C=C\c3ccccc3)C(=O)O2)cc(OC)c1OC
inactive: [1] 16.8% | [2] 16% | [3] 21.9% | [4] 18.9% | [5] 18.8% | [6] 16.9%

Nc1ccccc1SC1CC(=O)N(c2ccc(Oc3ccc(Cl)cc3)cc2)C1=O (stereo unspecified)
inactive: [1] 25.6% | [2] 12.2% | [3] 13.8% | [4] -12.2% | [5] -0.15% | [6] 2.55%

COc1ccc(Oc2nc(=O)n3ccccc3n2)cc1
inactive: [1] -13.4% | [2] 0.65% | [3] -14.6% | [4] -12.6% | [5] 9.45% | [6] -20.7%

CC(=O)OCC(=O)[C@@]1(O)CC[C@H]2[C@@H]3CCC4=CC(=O)CC[C@]4(C)[C@H]3C(=O)C[C@@]21C
inactive: [1] -25.1% | [2] -23.6% | [3] -6.85% | [4] 4.2% | [5] -17.9% | [6] -21.3%

CCCc1nc2ccccc2c(=O)n1/N=C/c1ccc(Cl)cc1
inactive: [1] 0.5% | [2] 7.3% | [3] -0.4% | [4] 5.7% | [5] 0.9% | [6] 7.95%

CCOC(=O)c1cnc(SC)nc1Nc1cccc(C)c1
inactive: [1] -13.4% | [2] -10.4% | [3] -11.9% | [4] -18.1% | [5] 9.1% | [6] -36.1%

C1CSCCSCCCSCCSCCCSCCSCCCSCCSC1
inactive: [1] 21.2% | [2] 20.9% | [3] 45.9% | [4] 13.4% | [5] 21.1% | [6] 44.6%

CCN(CC)CC(C)(C)C(O)c1ccc(OC)c2ccccc12 (stereo unspecified)
inactive: [1] -6.15% | [2] 7.3% | [3] 17.9% | [4] -26.8% | [5] 9.45% | [6] 8.8%

CC(C)=C1C2C=CC1C(CO)C2CO (stereo unspecified)
inactive: [1] 9.8% | [2] -4.4% | [3] -3.95% | [4] -64% | [5] 2.2% | [6] 10.8%

O=c1[nH]c2cc(Br)c(Br)cc2c2ccc(Br)cc12
inactive: [1] 43% | [2] -3.8% | [3] 13.7% | [4] 1.3% | [5] 5.8% | [6] 5.15%

Cc1nnc2n(c1=O)CCN2C
inactive: [1] -1.65% | [2] 0.1% | [3] 12.3% | [4] -4.4% | [5] 7.8% | [6] 26.2%

Cc1nc2cccc3ccc4cc5ccccc5c1c4c32
inactive: [1] 69.6% | [2] 12.7% | [3] 16.1% | [4] 7.3% | [5] 25.9% | [6] 14.9%

FC(F)(F)c1nc(Nc2ccccc2)c2[nH]cnc2n1
inactive: [1] -16.4% | [2] 4.55% | [3] 2.45% | [4] -20.9% | [5] 12.2% | [6] -4.6%

O=C(O)C1CC2C3CC(C(=O)O)C(C3)C2C1 (stereo unspecified)
inactive: [1] -15.8% | [2] -24.7% | [3] -5.55% | [4] -1.85% | [5] -10.8% | [6] -13.9%

CC(C)(C)S(=O)(=O)CCCCl
inactive: [1] 12.8% | [2] -13.9% | [3] -1.65% | [4] -8.5% | [5] 13.2% | [6] 13.5%

O=C(O)c1ccccc1C(NC(=O)N1C(=O)C=CC1=O)NC(=O)N1C(=O)C=CC1=O
inactive: [1] 29.2% | [2] -5.1% | [3] -2.85% | [4] 16.4% | [5] 4.8% | [6] 12.8%

Oc1ccc(-c2cc(-c3c(O)cc(O)cc3O)on2)cc1
inactive: [1] 4.25% | [2] -1.45% | [3] -17.4% | [4] -2.85% | [5] -7.45% | [6] 9.35%

COc1ccc(/C=C\c2cc(OC)c(OC)c(OC)c2)cc1OCC(=O)O
inactive: [1] -5.95% | [2] -1.75% | [3] 13% | [4] 8.65% | [5] -10.4% | [6] -52.5%

O=c1[nH][nH]c(=O)c2c1ccc1oc3ccccc3c12
inactive: [1] -13.8% | [2] 0.55% | [3] -20.7% | [4] 28.2% | [5] 2.55% | [6] 4.4%

CCOc1ccc(NC(=O)COc2ccc(Cl)cc2Cl)cc1
inactive: [1] 14.9% | [2] 22.3% | [3] 23.5% | [4] 18.4% | [5] 26.1% | [6] 14.9%

COc1ccc(N=NC(=S)NNc2ccc(OC)cc2Oc2ccccc2)c(Oc2ccccc2)c1
inactive: [1] 12.5% | [2] -0.4% | [3] 29.4% | [4] 11.8% | [5] -4.6% | [6] 3.35%

O=[N+]([O-])c1cccc(S(=O)(=O)O)c1 (tested in a mixture with another compound)
inactive: [1] 15.3% | [2] -3.65% | [3] -0.1% | [4] -33.6% | [5] -2.2% | [6] -4.95%

CC1(C)CC([NH-])(C(=O)O)CC(C)(C)N1O.CC1(C)CC([NH-])(C(=O)O)CC(C)(C)N1O.[Cu+2]
inactive: [1] 27.6% | [2] -17.9% | [3] 16.5% | [4] -20.3% | [5] 0.7% | [6] 4.55%

CC(C)c1ccc2nc3ccc(C(=O)NCCN(C)C)cn3c(=O)c2c1
inactive: [1] -15.8% | [2] -0.25% | [3] -10.4% | [4] 2.65% | [5] -1% | [6] 9%

COc1ccc(-c2c3c(n(C4OC(COC(C)=O)C(OC(C)=O)C(OC(C)=O)C4OC(C)=O)c(=S)c2C#N)CCCC3)cc1 (stereo unspecified)
inactive: [1] -17.9% | [2] -13.2% | [3] 3.4% | [4] 2.05% | [5] -1.95% | [6] -5%

CCOC(=O)C(=N\Nc1ccccc1Br)/C(C)=N\NC(N)=S
inactive: [1] 50% | [2] 19.6% | [3] 56.9% | [4] 14.7% | [5] 9.3% | [6] 33%

COc1ccc(C(C)=O)cc1CCCO
inactive: [1] -1.55% | [2] 5.85% | [3] 0.4% | [4] 30.6% | [5] 13% | [6] 20.6%

CCOC(=O)/C=C/c1ccccn1
inactive: [1] -15.3% | [2] -9.5% | [3] -35.5% | [4] 11.9% | [5] -12.8% | [6] -25.6%

BrC1CCC(Br)CC1 (stereo unspecified)
inactive: [1] 7.1% | [2] -11.1% | [3] -8.45% | [4] -12.9% | [5] -2.3% | [6] -9.7%

Cn1c([N+](=O)[O-])cnc1COc1ccc(NC(=O)CN2CCOCC2)cc1
inactive: [1] 27% | [2] 1.05% | [3] 19.9% | [4] 33.2% | [5] 10.3% | [6] 18.2%

c1ccc(Nc2cc(Nc3ccccc3)ncn2)cc1
inactive: [1] 4.4% | [2] -20.5% | [3] 3.8% | [4] -6.5% | [5] -2.2% | [6] 2.35%

CN(C)c1ccc(/C=C(\NC(=O)c2ccccc2)C(=O)NC(CC(=O)O)C(=O)O)cc1 (stereo unspecified)
inactive: [1] 10.2% | [2] 1.45% | [3] 17.9% | [4] 7% | [5] -0.25% | [6] -0.55%

COc1ccc(C2c3cc4c(cc3OC(Nc3ccccc3)C2C)OCO4)cc1 (stereo unspecified)
inactive: [1] 9% | [2] 9.95% | [3] 30% | [4] 43.8% | [5] 27.1% | [6] 33.6%

CCOC(=O)N(C)C(=C(F)F)C(F)(F)F
inactive: [1] 9.1% | [2] -0.1% | [3] 10.8% | [4] 33.6% | [5] 12.4% | [6] -26.1%

O=C(O)c1ccccc1[N+](=O)[O-]
inactive: [1] -4.1% | [2] 10.1% | [3] -9.5% | [4] 1.3% | [5] -4.3% | [6] 10.8%

Clc1ccc(Nc2ncco2)cc1Cl
inactive: [1] 16.7% | [2] -15.2% | [3] 30.6% | [4] -0.8% | [5] 1.1% | [6] 16.8%
